Source: PubChem BioAssay (several laboratories)
L major viab = Leishmania major promastigote growth inhibition, primary screen | hit rate 9% among 200,000 | AID 1063, 2008 | inhibition, % at 10 µM | Leishmania major promastigotes, resazurin fluorescence viability; in the data active = inhibition above about 50%;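 note: promastigotes grown with compound for 44 hours at 28 °C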
WT yeast gro inh = growth inhibition of WT strain, primary screen, mitochondrial fusion inhibitor project, WT and mutant strains, chemical genetic | inhibition, % at 10 µM | mitochondrial fusion phenotypic screen | hit rate 2.1% among 190,000 | AID 1362, 2008; in the data active = inhibition above about 58%; tested in S. cerevisiae
ROMK primary = ROMK potassium channel modulators, primary screen, cell-based, thallium flux, MLSMR library; B-score at 10 µM; ATP-sensitive inward rectifier potassium channel 1 (Homo sapiens), P48048; Tet-inducible ROMK, thallium flux fluorescence; actives lie on both sides; hit rate 2% among 130,000; AID 1918, 2009;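 active = signal ratio slope over the read window, or its plate-corrected B-score, at least 3 SD from the plate mean, either direction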;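 note: B-score of the F/F0 ratio slope over 7 to 12 s after thallium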
Target sequence (P48048 whole entry, looked up): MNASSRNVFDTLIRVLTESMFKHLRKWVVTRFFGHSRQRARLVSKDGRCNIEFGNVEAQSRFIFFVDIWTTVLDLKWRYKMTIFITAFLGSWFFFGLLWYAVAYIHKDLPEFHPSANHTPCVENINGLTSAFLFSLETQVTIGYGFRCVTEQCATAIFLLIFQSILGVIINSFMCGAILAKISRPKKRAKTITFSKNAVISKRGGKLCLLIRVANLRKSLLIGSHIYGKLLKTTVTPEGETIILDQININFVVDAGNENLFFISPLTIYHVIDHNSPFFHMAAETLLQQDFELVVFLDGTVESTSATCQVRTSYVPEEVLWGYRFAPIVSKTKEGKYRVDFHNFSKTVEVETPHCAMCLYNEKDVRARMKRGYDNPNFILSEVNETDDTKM
KCC2 mod = KCC2 cotransporter modulators, thallium flux, primary screen, cell-based, HEK293 KCC2, FluoZin-2 fluorescence, MLSMR; B-score of Tl+ flux slope (higher = more flux/activation; lower = inhibition) at 10 µM; AID 1456, 2008; hit rate 2.2% among 190,000; KCC2 cells, thallium flux FluoZin-2 fluorescence;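 active = thallium flux slope and its plate-corrected score both differing from the plate sample mean at a set confidence after two filtering rounds, in either direction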;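 note: slope of fluorescence scaled to starting intensity during 10 to 20 s after thallium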
Calpain2 inh = inhibitors of pig calpain II, primary screen, biochemical, fluorogenic peptide substrate, 1536-well | purified calpain II, 30 min | inhibition, % at 16 µM | hit rate 0.37% among 220,000 | AID 1236, 2008;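 active = inhibition above about 50%, limit read from the data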
Of the large screens only hits and unclear results are named; the others gave an inactive call. Shown are actives, neighbours in structure and some others; about 12% of the full set was active somewhere.

C/C(=N\NC(N)=S)C1C2C3CC4C5CC(C42)C1C53 (stereo not given)	L major viab 100, WT yeast gro inh 66
CN(c1ccc(C(=O)NC2CC2)cc1)S(=O)(=O)c1ccccc1	none (no result: ROMK primary)
O=C(NCc1ccc(Cl)cc1)c1cnccn1	none (no result: ROMK primary)
Cc1cc(N2CCN(C)CC2)ccc1NC(=O)c1c2c(nc3ccccc13)CCN(Cc1ccccc1)C2	L major viab 100
O=C(Cc1csc(Nc2nc(=S)[nH]c3ccccc23)n1)NCc1ccc(Cl)cc1	KCC2 mod 5.9 (no result: ROMK primary)
NC1=NC[C@H](Cc2ccc(O)cc2)N1CCC12CC3CC(CC(C3)C1)C2	none (no result: L major viab, WT yeast gro inh, ROMK primary)
COc1ccccc1N1CCN(C(=O)Cn2nc3n(C)c4ccccc4n3c(=O)c2=O)CC1	none (no result: KCC2 mod)
COc1ccc(C(=O)NC(=S)NNC(=O)c2cnccn2)cc1OC	L major viab 100 (no result: ROMK primary)
Cc1ccc(N2C(=O)/C(=C\c3ccc(C(C)C)cc3)N=C2SC2CCOC2=O)cc1 (stereo not given)	none
CCOc1ccc(Cl)cc1CN1CCOCC1	none (no result: KCC2 mod)
CNc1nc(Nc2ccc(Br)cc2)nc(N)c1[N+](=O)[O-]	L major viab 50
CCC(=O)NC(Nc1sc2c(c1C(=O)OC)CCC2)C(Cl)(Cl)Cl (stereo not given)	L major viab 73 (no result: ROMK primary)
O=C(NNC(=S)Nc1ccccc1)c1cccs1	none
CCOC(=O)c1c(C)n(C)c2ccc(OCC(O)CNC(CC)CO)cc12 (stereo not given)	none (no result: KCC2 mod)
Cn1c(Cc2cccc3ccccc23)nnc1SCc1ccc([N+](=O)[O-])cc1	none (no result: ROMK primary)
CCOC(=O)C(NS(=O)(=O)c1ccc(Br)cc1)C(C)C (stereo not given)	none
CCC(C)n1c(SCC(=O)Nc2ccccc2C(F)(F)F)nc2ccsc2c1=O (stereo not given)	L major viab 95.9 (no result: ROMK primary)
NC(=O)C(CC(=O)O)NC(=O)[C@@H]1CCCNc2c(I)cc([N+](=O)[O-])cc2C(=O)N[C@@H](CO)C(=O)N[C@@H](Cc2ccc(O)cc2)C(=O)N1 (stereo not given in full)	none
CN(CC(=O)Nc1ccc(F)cc1)C(=O)COc1ccc([N+](=O)[O-])cc1Cl	none
Cc1cc(N2CCN(C)CC2)nc2ccc(NC(=S)NCCN3CCc4ccccc4C3)cc12	L major viab 100.5
CC1=NN(c2ccccc2)C(=O)/C1=C\c1cn(CCC#N)nc1-c1ccc(Cl)cc1	none
O=C(Nc1ccc(Cl)c(Cl)c1)N1CC=CCC1	L major viab 85.1
O=C(NCCCn1ccnc1)c1cc2c(ccc3ccccc32)o1	none
Cc1cc(C(=O)N/N=C/c2ccccc2Br)no1	ROMK primary 3.1
Cc1[nH]c2ccc(F)cc2c1CCN(Cc1ccncc1)C(=S)Nc1ccc(F)cc1	L major viab 99.0
Cc1nnc(SCC(=O)N2CCCC2)n(N)c1=O	none
COc1cc(/C=N/NC(=O)c2cccnc2)ccc1OS(=O)(=O)c1ccc(C)cc1	none
Cc1ccc(NC(=S)N(Cc2ccco2)C(C)c2cccs2)c(Cl)c1 (stereo not given)	WT yeast gro inh 66
O=C(Nc1c2ccccc2nc2ccccc12)C(Cl)(Cl)Cl	L major viab 100 (no result: ROMK primary, KCC2 mod)
Cc1ccc(S(=O)(=O)N(C(=O)c2ccncc2)c2ccc(OC(=O)c3ccncc3)c3ccccc23)c(C)c1	L major viab 98
CC(Oc1ccccc1)C(=O)NC1=NCCS1 (stereo not given)	none
COc1ccc(/C=C/C(=O)NCCCc2ccccc2)cc1	none (no result: ROMK primary)
Cc1cc(C(=O)COC(=O)c2ccc([N+](=O)[O-])o2)c(C)n1CC1CCCO1 (stereo not given)	L major viab 82
COc1ccc(CNC(=O)Cc2csc(Nc3nc(=S)[nH]c4ccccc34)n2)cc1	KCC2 mod 7 (no result: ROMK primary)
O=C(Nc1ccc(S(=O)(=O)N2CCCC2)cc1)c1ccc(CN2CCc3ccccc3C2)cc1	L major viab 90 (no result: ROMK primary)
S=C(Nc1ccc(Cl)c(Cl)c1)N1CCOCC1	none (no result: ROMK primary)
O=C(C1COc2ccccc2O1)N1CCCC1 (stereo not given)	none
COc1ccccc1NS(=O)(=O)c1cccc(NC(=O)c2cc3ccccc3oc2=O)c1	none
Cc1ccc2cc(/C=C3\N=C(c4ccccc4)OC3=O)c(N3CCOCC3)nc2c1	ROMK primary -5.9 (no result: KCC2 mod)
O=C(COc1cccc2c1CCN(Cc1ccccc1F)C2=O)N1CCCCC1	none
O=C(Cc1ccccc1)NNC(=O)Cc1ccccc1	none
CC1=NN(c2ccccc2)C(=O)/C1=C/C=C/c1ccccc1	L major viab 100
COC(=O)Cc1c(O)ccn(Cc2ccc(F)cc2)c1=O	ROMK primary 1
Cc1cccn2cc(-c3ccccc3)nc12	none (no result: ROMK primary, KCC2 mod)
COc1ccc(OC)c(C2C(C(=O)Nc3nc4ccccc4s3)=C(C)NC3=C2C(=O)CCC3)c1 (stereo not given)	L major viab 98 (no result: ROMK primary, KCC2 mod)
CCN(CC)S(=O)(=O)c1ccc(/C=C/C(=O)OCC#N)cc1	none
O=C1CCCc2nc3c(cc21)C(O)Oc1c-3ccc2ccccc12 (stereo not given)	none
CO/N=C(\c1nonc1N)N1CCN(c2ccc(Cl)cc2[N+](=O)[O-])CC1	WT yeast gro inh 75 (no result: ROMK primary)
O=C(Nc1ccc2c(c1)OCO2)C1Cc2ccccc2CN1S(=O)(=O)c1cccs1 (stereo not given)	L major viab 99
COc1ccc(NC(=S)Nc2cc(S(=O)(=O)N3CCCCC3)ccc2OC)cc1	L major viab 90.9
O=C(/C=C/c1cn(CC(O)CN2CCCCCC2)c2ccccc12)c1cccs1 (stereo not given)	L major viab 100 (no result: ROMK primary)
CCCS(=O)(=O)c1c(S(=O)(=O)CCC)c2cc(CC)ccn2c1C(=O)OC	WT yeast gro inh 70
O=C(O)c1cc([N+](=O)[O-])ccc1NCCO	L major viab 56.0
COc1ccc(CC2(CO)CCN(Cc3cnn(-c4ccc(F)cc4)c3)CC2)cc1	L major viab 84.1
COc1cc(C2NC(=O)NC3=C2C(=O)OC3)cc(OC)c1OC (stereo not given)	none (no result: L major viab, WT yeast gro inh, ROMK primary)
CC(C)CNC(=S)N(Cc1ccco1)Cc1cc2cc3c(cc2[nH]c1=O)OCCO3	L major viab 88 (no result: ROMK primary)
Cc1ccc(-n2cnc(N)c2C(=O)c2cccc([N+](=O)[O-])c2)cc1	none (no result: L major viab, WT yeast gro inh, ROMK primary)
CC1CCCCC1NC(=O)/C(C#N)=C/c1ccc2c(c1)OCCO2 (stereo not given)	L major viab 59
COc1c(C)cc(Br)cc1C(=O)Nc1ccc(S(N)(=O)=O)cc1	none
Cc1ccc(C)c2[nH]c(=O)c(C(c3nnnn3C3CCCC3)N3CCOCC3)cc12 (stereo not given)	none (no result: ROMK primary)
COC(=O)[C@H](Cc1ccccc1)NC(=O)O[C@H]1C(=O)c2ccc(OC)cc2O[C@@H]1c1ccc2c(c1)OCO2	WT yeast gro inh 62.0
Nc1nonc1C(=O)N/N=C/c1cc(Br)ccc1O	L major viab 99
O=C(NNC(=O)c1sccc1-n1cccc1)c1ccccc1	none (no result: ROMK primary)
